# Experimental data as given in PubChem BioAssay AID1508637 (National Center for Advancing Translational Sciences (NCATS), 2021).
# Records with an inconclusive call do not appear. The source made the active and inactive calls. The call rests on the fitted dose curve; in most records, active means well fitted inhibition curve with a large enough effect; inconclusive means small, poorly fitted or top-dose-only effect; inactive means flat fitted curve, though single readings scatter. Starred links: 1 amine or outer side, 2 acyl side, 3 side chain; linkers in the order of their positions; H or OH if unused. Non-standard residues stand in square brackets, D forms with d. Residues, ends and D or L forms follow the SMILES beside them. X1 = O=C([C@@H](CC(O)CCl)O[*:1])[*:2]; aIle = CC[C@@H](C)[C@H](N)C(=O)O; NMeV = CN[C@H](C(=O)O)C(C)C; NMeA = CN[C@@H](C)C(=O)O; βAla = NCCC(=O)O
# Test: qHTS for characterization and localization of zebrafish homologs of the human ABCB1 multidrug transporter: empty vector transfected cells
# Conditions: empty vector transfected control cells, CellTiter-Glo luminescence viability, 72 h
# From the text: The zebrafish has emerged as a potential model to study the blood-brain barrier (BBB) given its similarities with mammalian systems. However, little information has been available with regard to homologous ATP-binding cassette transporters expressed at the zebrafish BBB. Two transporters that are highly expressed at the human BBB are P-glycoprotein (P-gp, encoded by the ABCB1 gene) and ABCG2 (encoded by the ABCG2 gene). In this study, we focus on characterization of P-gp homologs in the zebrafish, which has two genes that are homologous to human ABCB1 - abcb4 and abcb5. We generated stably-transfected cell lines to determine their substrate specificities. […] Zebrafish abcb4 also colocalized with claudin 5 expression in brain endothelial cells.
# A high-throughput screen was performed as previously described on empty vector transfected cells, P-gp-overexpressing MDR-19 cells and cells transfected with full-length zebrafish abcb4 (ZF Abcb4) or abcb5 (ZF Abcb5). Briefly, cells were plated into 1536-well plates at a density of 500 cells/well in 5 uL media. P-gp substrate compounds (approximately 90) selected from our previous study were then added at varying concentrations using a 1536-head pin tool (Kalypsis, San Diego, CA) and plates were incubated at 37C in 5% CO2 for 72 h. CellTiter-Glo reagent (Promega) was dispensed into the wells, incubated for 5 min and luminescence was read on a ViewLux instrument (Perkin-Elmer).
# Cytotoxic compounds were defined as those that yielded a curve class of -1.1, -1.2, -2.1, -2.2, -2.3, or -2.4, a maximum response of >50% and an AC50 of < 10 uM. All compounds from screening analysis were tested in Vector (empty vector control), MDR-19 (P-gp overexpressing), zebrafish abcb4 (ZF Abcb4) and abcb5 (ZF Abcb5) expression cell lines.
# 1. Tobie D Lee, Olivia W Lee, Kyle R Brimacombe, Lu Chen, Rajarshi Guha, Sabrina Lusvarghi, Bethilehem G Tebase, Carleen Klumpp-Thomas, Robert W Robey, Suresh V Ambudkar, Min Shen, Michael M Gottesman, Matthew D Hall. A High-Throughput Screen of a Library of Therapeutics Identifies Cytotoxic Substrates of P-glycoprotein. […]
row,SMILES,Potency
1,C[C@@H]1[C@@H](CC(C[C@H]2O[C@@H]3O[C@]4(C)CC[C@@H]5[C@H](C)CC[C@@H]([C@H]2C)[C@@]35OO4)C[S+](=O)([O-])c2ccc(COC(=O)N(C)C)cc2)O[C@@H]2O[C@]3(C)CC[C@H]4[C@H](C)CC[C@@H]1[C@@]24OO3 (stereo partly drawn),0.264 µM (active)
2,C=CCON=C(C[C@H]1O[C@@H]2O[C@]3(C)CC[C@@H]4[C@H](C)CC[C@@H]([C@H]1C)[C@@]24OO3)[C@H]1O[C@@H]2O[C@]3(C)CC[C@H]4[C@H](C)CC[C@@H]([C@@H]1C)[C@@]24OO3,0.187 µM (active)
3,CC[C@@H](C)[C@@H]1NC(=O)[C@@H]2CCCN2C(=O)[C@@H](CC(O)CCl)OC(=O)CCNC(=O)[C@H](C)N(C)C(=O)[C@H](C(C)C)N(C)C1=O (stereo partly drawn) (cyclo([NMeA][βAla][X1]P[aIle][NMeV])),1.39 µM (active)
